# Measured values as given in PubChem BioAssay (EPA / NIEHS).
# Results filed as inconclusive are left out. Active and inactive are the calls of the source. How the source made its calls, unless noted: active means hit-call score of the fitted dose curve at least 0.9, where 1 is the maximum; inactive means score below 0.9.
# How the values were obtained:
# [1] = biological target: Nucleoli Translocation, AR (gene 367) (UniProt P10275); assay: UPITT_HCI_U2OS_AR_TIF2_Nucleoli_Agonist: University of Pittsburgh U2OS Androgen Receptor-Transcriptional Intermediary Factor 2 (AR-TIF2) Agonism High Content Imaging Assay for Nucleoli Translocation (AID 2283998; active means hit-call score of the fitted dose curve at least 0.9, where 1 is the maximum)
# Procedure, shortened: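 RFP-AR / GFP-TIF2 cells; cpds diluted in serum-free medium; single-point screen 20 uM final (0.2% DMSO), actives confirmed in triplicate; conc-response 0.195–50 uM final (0.5% DMSO). Readout: nucleolar red fluorescence, positive direction vs DMSO.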
# [2] = biological target: Ratio of Nucleoli Translocation and Cytoplasm, AR (gene 367) (UniProt P10275); assay: UPITT_HCI_U2OS_AR_TIF2_Nucleoli_Cytoplasm_Ratio_Antagonist: University of Pittsburgh U2OS Androgen Receptor-Transcriptional Intermediary Factor 2 (AR-TIF2) Antagonism High Content Imaging Assay for Ratio of Nucleoli Translocation and Cytoplasm (AID 2283999; active means hit-call score of the fitted dose curve at least 0.9, where 1 is the maximum;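 further: antagonists lower the DHT-driven ratio of nucleolar to cytoplasmic red signal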)
# Procedure, shortened: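 U2OS cells expressing RFP-tagged human AR and GFP-tagged TIF2; compounds tested at 20 uM final (0.2% DMSO) in primary screen, 0.195–50 uM (0.5% DMSO) for concentration response. Readout: nucleolar-to-cytoplasmic red fluorescence ratio by high-content imaging, fitted relative to DHT.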
# [3] = biological target: Ratio of Nucleoli Translocation and Cytoplasm, AR (gene 367) (UniProt P10275); assay: UPITT_HCI_U2OS_AR_TIF2_Nucleoli_Cytoplasm_Ratio_Agonist: University of Pittsburgh U2OS Androgen Receptor-Transcriptional Intermediary Factor 2 (AR-TIF2) Agonism High Content Imaging Assay for Ratio of Nucleoli Translocation and Cytoplasm (AID 2284000; active means hit-call score of the fitted dose curve at least 0.9, where 1 is the maximum;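 further: hits raise the red nucleolar to cytoplasm ratio above vehicle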)
# Procedure, shortened: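 Read-out first: nucleolar-to-cytoplasm ratio of red (AR-RFP) signal, quantified by high-content imaging in U2OS cells co-expressing TIF2-GFP. Activity is scored as signal increase over DMSO. Single-point screening used 20 uM final (0.2% DMSO).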
# [4] = CCTE_Simmons_MITO_basal_resp_rate: CCTE's HepG2 Seahorse XF Respirometric Screening Assay at Basal Respiratory State, Simmons Lab (AID 2284001); settings: actives raise or lower the signal
# Procedure, shortened: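 HepG2 respirometry; 7-pt titration 125 nM–100 uM final; kinetic OCR at 6 min intervals for 72 min; n=3 biological, technical singles; DMSO baseline, gain or loss fit; fenpyroximate (decrease) and 2,4-DNP (increase) controls.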
# [5] = CCTE_Simmons_MITO_max_resp_rate: CCTE's HepG2 Seahorse XF Respirometric Screening Assay at Maximal Respiratory State [uncoupled], Simmons Lab (AID 2284002); settings: actives raise or lower the signal
# Procedure, shortened: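 HepG2, Seahorse XF96, maximal OCR post-FCCP. Cpd 125 nM–100 uM final (7 conc), n=3 biological. Kinetic reads every 6 min (3 min mix/3 min measure) over 72 min; fit bidirectional vs DMSO.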
# [6] = CCTE_Simmons_MITO_inhib_resp_rate: CCTE's HepG2 Seahorse XF Respirometric Screening Assay at Inhibited Respiratory State [full ETC block], Simmons Lab (AID 2284006); settings: actives raise or lower the signal
# Procedure, shortened: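 HepG2 cells on Seahorse XF96; oxygen consumption measured after test compound, then FCCP, then rotenone/antimycin A injections over 72 min. Test chemicals at 7 concentrations, 125 nM–100 uM final. OCR fitted bidirectionally versus DMSO.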
# [7] = CCTE_Simmons_MITO_viability: CellTiter-Glo Viability Assessment for CCTE's HepG2 Seahorse XF Respirometric Screening Assay [post-hoc], Simmons Lab (AID 2284007; active means hit-call score of the fitted dose curve at least 0.9, where 1 is the maximum;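 further: cells exposed to chemical for 90 min before the ATP read; actives lower ATP signal relative to DMSO baseline meaning reduced viability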)
# Procedure, shortened: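 HepG2 cells from the Seahorse XF respirometry run were exposed 90 min to a 7-point series, 125 nM–100 uM final, DMSO vehicle; ATP content then read by luciferase luminescence. Three biological replicates, technical singles; loss of signal fitted versus DMSO.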
# [8] = CCTE_Shafer_MEA_acute_spike_number: CCTE's Neural Acute Assay for Total Number of Spikes, Shafer Lab (AID 2284008);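 on AC50: curve fitted for decrease in spike count so AC50 reflects inhibitors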
# Procedure, shortened: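 Rat cortical cultures, DIV 13/15, 37 C. 40 min baseline rec, cpd 0.03-40 uM, 40 min post-dose rec. Band-pass 300-5000 Hz, spike threshold 8x rms; % change in spike count per well, DMSO neg ctrl, loss-of-signal fit.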
# Chain of Nucleoli Translocation, AR (gene 367) (P10275 whole entry, looked up): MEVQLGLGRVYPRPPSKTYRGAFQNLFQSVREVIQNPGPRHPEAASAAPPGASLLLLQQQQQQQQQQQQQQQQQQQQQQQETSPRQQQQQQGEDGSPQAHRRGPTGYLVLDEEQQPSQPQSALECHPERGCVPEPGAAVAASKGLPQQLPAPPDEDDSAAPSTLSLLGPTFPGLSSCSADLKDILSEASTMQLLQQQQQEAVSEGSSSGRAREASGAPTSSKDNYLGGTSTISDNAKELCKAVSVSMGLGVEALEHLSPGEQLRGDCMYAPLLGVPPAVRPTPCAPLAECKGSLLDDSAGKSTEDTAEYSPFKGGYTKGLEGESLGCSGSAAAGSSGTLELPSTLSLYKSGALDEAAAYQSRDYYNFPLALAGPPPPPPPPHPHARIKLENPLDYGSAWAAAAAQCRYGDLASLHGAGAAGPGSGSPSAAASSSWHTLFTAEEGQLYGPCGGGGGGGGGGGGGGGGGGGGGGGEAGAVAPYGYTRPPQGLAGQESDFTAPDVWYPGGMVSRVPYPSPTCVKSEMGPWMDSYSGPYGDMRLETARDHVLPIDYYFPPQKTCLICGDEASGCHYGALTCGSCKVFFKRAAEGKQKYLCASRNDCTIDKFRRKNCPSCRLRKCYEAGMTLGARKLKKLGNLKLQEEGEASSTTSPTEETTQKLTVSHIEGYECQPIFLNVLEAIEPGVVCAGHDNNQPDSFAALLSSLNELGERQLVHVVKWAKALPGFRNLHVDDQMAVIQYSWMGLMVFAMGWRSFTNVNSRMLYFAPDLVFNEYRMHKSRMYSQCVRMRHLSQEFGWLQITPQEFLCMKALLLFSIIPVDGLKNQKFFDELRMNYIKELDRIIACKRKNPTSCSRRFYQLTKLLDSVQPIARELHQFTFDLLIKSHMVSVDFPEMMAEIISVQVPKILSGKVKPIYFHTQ
# Chain of Ratio of Nucleoli Translocation and Cytoplasm, AR (gene 367) (P10275 whole entry, looked up): as above
compound,measurement,setting,value
CCOP(=S)(OCC)Oc1nc(Cl)c(Cl)cc1Cl,outcome,[1],inactive
same,outcome,[2],inactive
same,outcome,[3],inactive
same,outcome,[4],inactive
same,outcome,[5],inactive
same,outcome,[6],inactive
same,AC50,[7],23.4 µM (active)
COc1cc(-c2ccc(N)c(OC)c2)ccc1N,outcome,[4],inactive
same,outcome,[5],inactive
same,outcome,[6],inactive
COC(=O)Cc1ccccc1,outcome,[8],inactive
O=C(O)C(Cl)(Cl)Cl,outcome,[8],inactive
CCN1CCC2(CC1)COc1cc3c(cc12)N(C(=O)c1ccc(-c2ccc(-c4nnc(C)o4)cc2C)cc1)CC3,AC50,[8],7.7 µM (active)
C=C(C)C(=O)[O][Sn]([CH2]CCC)([CH2]CCC)[CH2]CCC,AC50,[4],6.57 µM (active)
same,AC50,[5],5.4 µM (active)
same,outcome,[6],inactive
same,AC50,[7],10.9 µM (active)
same,AC50,[8],0.0312 µM (active)
CCC1(c2ccc(N)cc2)CCC(=O)NC1=O (stereo not drawn),outcome,[2],inactive
O=C(Nc1ccc2[nH]ccc2c1)c1cc2cc(F)ccc2n1Cc1cccc(F)c1,outcome,[4],inactive
same,outcome,[5],inactive
same,outcome,[6],inactive
same,AC50,[8],1.43 µM (active)
CC(C)(C)c1cc(O)ccc1O,outcome,[8],inactive
O=C1C2(Cl)C3(Cl)C4(Cl)C(Cl)(Cl)C5(Cl)C3(Cl)C1(Cl)C5(Cl)C24Cl (stereo not drawn),AC50,[1],12.7 µM (active)
same,AC50,[2],13.7 µM (active)
same,AC50,[3],13.1 µM (active)
same,AC50,[4],54 µM (active)
same,AC50,[5],35.8 µM (active)
same,outcome,[6],inactive
same,AC50,[7],71.6 µM (active)
same,AC50,[8],1.84 µM (active)
C[C@H]1CCCC(=O)CCC/C=C/c2cc(O)cc(O)c2C(=O)O1,AC50,[1],80.6 µM (active)
same,AC50,[3],84.8 µM (active)
CC(=O)[O][Hg][c]1ccccc1,outcome,[1],inactive
same,AC50,[2],0.424 µM (active)
same,outcome,[3],inactive
same,AC50,[4],13.1 µM (active)
same,AC50,[5],13.1 µM (active)
same,outcome,[6],inactive
same,AC50,[7],81.7 µM (active)
same,outcome,[8],inactive
CC(=O)OC(c1ccccc1)C(Cl)(Cl)Cl (stereo not drawn),outcome,[8],inactive
